The record followed here is the supplement of paper PMC10849652.

Common to all, as to assay: log2 fold change, soluble protein after heating vs DMSO (PISA); higher = thermal stabilisation; K562 lysate, 10 uM; active = over 0.2 and 3.5 SD of the protein, either way, in both replicates (recomputed)
Compound in experiment [1]: NCC(=O)Nc1ccc(-n2nc(C(F)(F)F)cc2-c2ccc3c(ccc4ccccc43)c2)cc1
The procedure, abridged:
(§1)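 To prepare the extract, K562 pellets were dounce-homogenised in PBS pH 7.4 with 1 mM MgCl2, giving crude material at 1 mg/mL protein. This was treated with 10 μM compound for 30 min, then heated in aliquots for 3 min over 48°C-58°C before pooling and addition of NP-40 to 0.5% at 4°C. Centrifugation at 21,000xg for 90 min left soluble protein in the supernatant, which TMTpro 16plex LC-MS/MS quantified with equalised channel sums. Results are log-two fold changes in thermal stability compared with solvent controls, from duplicates.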

Compound in experiment [2]: O=C(CCCCCCC(=O)Nc1ccccc1)NO [vorinostat]
In short, it runs like this:
as §1

Compound in experiment [3]: O=C(O)c1ccc2c(c1)nc(Nc1cccc(Cl)c1)c1ccncc12 [silmitasertib]
In short, it runs like this: as §1

Compound in experiment [4]: O=C1NC(=O)C(c2cnc3ccccn23)=C1c1cn2c3c(cc(F)cc13)CN(C(=O)N1CCCCC1)CC2
The procedure, abridged: as §1

Compound in experiment [5]: c1cn2cc(-c3ccc4cn[nH]c4c3)nc(Nc3ccc(N4CCOCC4)cc3)c2n1 [entospletinib]
The procedure, abridged: as §1

Targets with a hit are over-represented here; the source holds about 8,800 in all. About 0.5% of all pairs of compound and target were hits. A number with no mark means an inactive call.

Sequence of UniProt P11309 (P11309 whole entry, looked up): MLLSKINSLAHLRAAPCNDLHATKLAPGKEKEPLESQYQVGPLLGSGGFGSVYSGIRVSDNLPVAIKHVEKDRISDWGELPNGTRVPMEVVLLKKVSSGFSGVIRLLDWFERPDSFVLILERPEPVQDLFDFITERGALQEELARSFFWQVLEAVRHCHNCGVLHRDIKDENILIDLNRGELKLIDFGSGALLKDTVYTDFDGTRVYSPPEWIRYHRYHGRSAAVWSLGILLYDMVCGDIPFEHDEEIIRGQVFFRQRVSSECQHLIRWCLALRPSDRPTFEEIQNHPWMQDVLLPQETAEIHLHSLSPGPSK
Sequence of UniProt O75928 (O75928 whole entry, looked up): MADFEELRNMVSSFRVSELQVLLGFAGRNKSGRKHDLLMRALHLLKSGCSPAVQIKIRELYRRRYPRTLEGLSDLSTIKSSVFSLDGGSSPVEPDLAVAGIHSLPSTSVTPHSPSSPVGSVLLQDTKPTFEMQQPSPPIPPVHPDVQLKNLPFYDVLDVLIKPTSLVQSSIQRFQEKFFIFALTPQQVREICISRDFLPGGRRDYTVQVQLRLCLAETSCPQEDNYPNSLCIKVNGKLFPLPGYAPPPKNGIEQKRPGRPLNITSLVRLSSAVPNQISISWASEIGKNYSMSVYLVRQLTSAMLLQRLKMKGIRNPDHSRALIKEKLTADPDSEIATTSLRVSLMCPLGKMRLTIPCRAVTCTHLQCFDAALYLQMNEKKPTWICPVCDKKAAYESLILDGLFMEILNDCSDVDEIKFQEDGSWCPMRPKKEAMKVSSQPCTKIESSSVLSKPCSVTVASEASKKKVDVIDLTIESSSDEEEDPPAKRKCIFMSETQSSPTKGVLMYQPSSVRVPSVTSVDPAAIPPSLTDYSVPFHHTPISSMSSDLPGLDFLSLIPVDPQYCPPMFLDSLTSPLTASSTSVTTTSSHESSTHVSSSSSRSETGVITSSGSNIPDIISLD
Sequence of UniProt Q9UNP9 (Q9UNP9 whole entry, looked up): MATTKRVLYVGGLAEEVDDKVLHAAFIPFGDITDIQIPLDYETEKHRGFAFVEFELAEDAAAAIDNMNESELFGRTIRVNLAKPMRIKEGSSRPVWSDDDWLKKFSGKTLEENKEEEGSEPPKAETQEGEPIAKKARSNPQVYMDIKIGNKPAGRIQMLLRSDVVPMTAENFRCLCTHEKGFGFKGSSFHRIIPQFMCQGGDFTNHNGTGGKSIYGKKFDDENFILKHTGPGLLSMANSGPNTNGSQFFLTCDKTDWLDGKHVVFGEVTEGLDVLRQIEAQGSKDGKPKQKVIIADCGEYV
Sequence of UniProt Q9NR22 (Q9NR22 whole entry, looked up): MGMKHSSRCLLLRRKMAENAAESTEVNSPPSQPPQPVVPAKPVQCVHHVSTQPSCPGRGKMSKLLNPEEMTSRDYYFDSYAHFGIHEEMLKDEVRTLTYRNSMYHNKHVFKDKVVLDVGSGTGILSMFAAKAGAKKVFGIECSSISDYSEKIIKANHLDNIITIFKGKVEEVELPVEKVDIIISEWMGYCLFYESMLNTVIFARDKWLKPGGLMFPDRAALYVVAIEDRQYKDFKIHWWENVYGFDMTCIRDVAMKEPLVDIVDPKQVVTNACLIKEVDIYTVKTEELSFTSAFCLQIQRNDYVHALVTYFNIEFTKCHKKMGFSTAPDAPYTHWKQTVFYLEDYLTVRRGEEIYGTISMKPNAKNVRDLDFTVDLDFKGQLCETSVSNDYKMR
Sequence of UniProt Q96PU8 (Q96PU8 whole entry, looked up): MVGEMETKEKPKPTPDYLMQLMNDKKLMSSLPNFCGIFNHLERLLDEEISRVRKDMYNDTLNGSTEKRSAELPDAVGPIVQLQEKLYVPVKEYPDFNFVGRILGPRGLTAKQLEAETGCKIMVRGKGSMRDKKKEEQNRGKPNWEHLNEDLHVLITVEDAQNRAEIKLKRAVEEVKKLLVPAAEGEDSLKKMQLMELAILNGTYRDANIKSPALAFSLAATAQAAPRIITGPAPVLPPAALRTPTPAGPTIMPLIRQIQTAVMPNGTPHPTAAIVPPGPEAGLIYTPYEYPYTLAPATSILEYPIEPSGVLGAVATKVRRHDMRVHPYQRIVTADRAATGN
Sequence of UniProt Q8NA72 (Q8NA72 whole entry, looked up): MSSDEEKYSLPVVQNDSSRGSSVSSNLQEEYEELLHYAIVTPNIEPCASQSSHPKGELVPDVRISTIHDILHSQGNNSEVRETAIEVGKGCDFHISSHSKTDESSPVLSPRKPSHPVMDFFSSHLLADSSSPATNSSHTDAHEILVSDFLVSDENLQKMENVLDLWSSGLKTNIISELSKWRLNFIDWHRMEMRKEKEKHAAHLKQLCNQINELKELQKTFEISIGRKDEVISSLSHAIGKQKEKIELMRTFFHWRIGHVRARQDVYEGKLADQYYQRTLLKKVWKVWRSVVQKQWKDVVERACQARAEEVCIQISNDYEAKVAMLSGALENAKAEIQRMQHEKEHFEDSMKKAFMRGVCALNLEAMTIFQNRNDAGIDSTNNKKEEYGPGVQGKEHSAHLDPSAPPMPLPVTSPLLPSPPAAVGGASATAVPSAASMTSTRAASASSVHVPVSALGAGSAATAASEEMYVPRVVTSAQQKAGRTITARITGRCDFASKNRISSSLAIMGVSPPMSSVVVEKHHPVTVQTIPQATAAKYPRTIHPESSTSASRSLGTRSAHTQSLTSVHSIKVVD
Sequence of UniProt O15067 (O15067 whole entry, looked up): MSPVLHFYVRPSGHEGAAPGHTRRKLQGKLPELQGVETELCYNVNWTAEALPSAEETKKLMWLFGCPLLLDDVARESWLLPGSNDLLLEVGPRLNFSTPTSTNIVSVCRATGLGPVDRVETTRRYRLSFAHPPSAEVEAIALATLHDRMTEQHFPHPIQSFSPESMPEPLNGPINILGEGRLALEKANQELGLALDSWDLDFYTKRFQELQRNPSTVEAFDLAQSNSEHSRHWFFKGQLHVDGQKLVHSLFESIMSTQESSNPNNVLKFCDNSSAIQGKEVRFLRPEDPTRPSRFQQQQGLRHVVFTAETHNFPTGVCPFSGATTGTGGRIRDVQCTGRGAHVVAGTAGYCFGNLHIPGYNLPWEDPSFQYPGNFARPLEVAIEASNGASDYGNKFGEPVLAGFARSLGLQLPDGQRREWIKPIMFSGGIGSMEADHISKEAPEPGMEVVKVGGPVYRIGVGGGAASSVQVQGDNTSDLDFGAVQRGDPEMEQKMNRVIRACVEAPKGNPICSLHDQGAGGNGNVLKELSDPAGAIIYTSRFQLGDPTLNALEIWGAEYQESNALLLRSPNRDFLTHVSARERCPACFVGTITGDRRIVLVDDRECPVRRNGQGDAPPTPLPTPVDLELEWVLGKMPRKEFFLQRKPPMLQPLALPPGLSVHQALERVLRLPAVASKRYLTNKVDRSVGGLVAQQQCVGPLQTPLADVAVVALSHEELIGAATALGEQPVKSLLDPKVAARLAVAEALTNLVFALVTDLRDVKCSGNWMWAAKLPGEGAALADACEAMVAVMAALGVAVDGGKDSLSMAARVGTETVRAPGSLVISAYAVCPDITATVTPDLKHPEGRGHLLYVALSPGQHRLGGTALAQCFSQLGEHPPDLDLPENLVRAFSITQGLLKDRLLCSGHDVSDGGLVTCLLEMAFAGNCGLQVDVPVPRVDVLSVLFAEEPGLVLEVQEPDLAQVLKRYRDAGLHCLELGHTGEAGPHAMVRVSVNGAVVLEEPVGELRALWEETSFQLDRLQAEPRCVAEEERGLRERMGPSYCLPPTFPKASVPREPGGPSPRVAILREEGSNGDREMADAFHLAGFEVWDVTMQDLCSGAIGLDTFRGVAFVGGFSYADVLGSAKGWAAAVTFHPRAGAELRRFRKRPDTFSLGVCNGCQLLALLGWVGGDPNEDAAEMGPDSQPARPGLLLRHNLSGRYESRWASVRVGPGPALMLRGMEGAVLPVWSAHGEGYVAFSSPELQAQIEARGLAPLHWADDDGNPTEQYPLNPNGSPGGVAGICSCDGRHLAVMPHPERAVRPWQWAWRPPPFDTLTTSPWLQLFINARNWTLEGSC

On to PFAS (UniProt O15067), for which the log2 fold change in experiment [1] is 0.029; in experiment [2], -0.272 (active); in experiment [3], 0.022; in experiment [4], 0.031; in experiment [5], 0.016.

POC5 (UniProt Q8NA72): the log2 fold change in experiment [1] was -0.128; in experiment [2] it was -0.36 (active); in experiment [3] it was -0.021; in experiment [4] it was 0.02; in experiment [5], -0.184.

For the target PIAS2 (UniProt O75928), the log2 fold change in experiment [1] is 0.469 (active); in experiment [2], -0.334 (active); in experiment [3] it was -0.091; in experiment [4] it was -0.054; in experiment [5], 0.01.

Take PICALM (UniProt H0YEH1): the log2 fold change in experiment [1] was -0.048; in experiment [2], 0.037; in experiment [3] it was -0.045; in experiment [4], -0.075; in experiment [5], -0.237.

For PRMT8 (UniProt Q9NR22), the log2 fold change in experiment [1] was 0.067; in experiment [2], -0.157; in experiment [3], -0.018; in experiment [4], -0.017; in experiment [5] it was 0.002.

As to QKI (UniProt Q96PU8), the log2 fold change was -0.008 in experiment [1]; -0.147 in experiment [2]; 0.021 in experiment [3]; 0.045 in experiment [4]; 0.007 in experiment [5].

Regarding PRKACA (UniProt P17612), the log2 fold change is -0.114 in experiment [1]; 0.007 in experiment [2]; -0.02 in experiment [3]; 0.033 in experiment [4]; 0.03 in experiment [5].

Consider PPIE (UniProt Q9UNP9), for which the log2 fold change in experiment [1] was 0.024; in experiment [2] it was 0.096; in experiment [3], 0.035; in experiment [4], -0.045; in experiment [5], -0.036.

With PIM1 isoform 2 (UniProt P11309), the log2 fold change was 0.098 in experiment [1]; -0.188 in experiment [2]; 0.212 in experiment [3]; 0.019 in experiment [4]; 0.008 in experiment [5].
